Test results reported in the supplement of paper PMC11732987, “Enantioselective OTUD7B fragment discovery through chemoproteomics screening and high-throughput optimisation” (Communications Chemistry, 2025).

Legend:
Assay in all cases: log2 ratio of Biotin-Ahx-Ub-VS probe labelling (fragment/DMSO); higher = less target engagement (more negative = stronger competition), active = hit call of the paper (q ≤ 0.05, log2 ratio ≤ -1)
Conditions in all cases: compound concentration: 200 uM; treatment time: 3 h
USP19 = target: T1, USP19 (UniProt O94966)
T1 sequence (whole entry): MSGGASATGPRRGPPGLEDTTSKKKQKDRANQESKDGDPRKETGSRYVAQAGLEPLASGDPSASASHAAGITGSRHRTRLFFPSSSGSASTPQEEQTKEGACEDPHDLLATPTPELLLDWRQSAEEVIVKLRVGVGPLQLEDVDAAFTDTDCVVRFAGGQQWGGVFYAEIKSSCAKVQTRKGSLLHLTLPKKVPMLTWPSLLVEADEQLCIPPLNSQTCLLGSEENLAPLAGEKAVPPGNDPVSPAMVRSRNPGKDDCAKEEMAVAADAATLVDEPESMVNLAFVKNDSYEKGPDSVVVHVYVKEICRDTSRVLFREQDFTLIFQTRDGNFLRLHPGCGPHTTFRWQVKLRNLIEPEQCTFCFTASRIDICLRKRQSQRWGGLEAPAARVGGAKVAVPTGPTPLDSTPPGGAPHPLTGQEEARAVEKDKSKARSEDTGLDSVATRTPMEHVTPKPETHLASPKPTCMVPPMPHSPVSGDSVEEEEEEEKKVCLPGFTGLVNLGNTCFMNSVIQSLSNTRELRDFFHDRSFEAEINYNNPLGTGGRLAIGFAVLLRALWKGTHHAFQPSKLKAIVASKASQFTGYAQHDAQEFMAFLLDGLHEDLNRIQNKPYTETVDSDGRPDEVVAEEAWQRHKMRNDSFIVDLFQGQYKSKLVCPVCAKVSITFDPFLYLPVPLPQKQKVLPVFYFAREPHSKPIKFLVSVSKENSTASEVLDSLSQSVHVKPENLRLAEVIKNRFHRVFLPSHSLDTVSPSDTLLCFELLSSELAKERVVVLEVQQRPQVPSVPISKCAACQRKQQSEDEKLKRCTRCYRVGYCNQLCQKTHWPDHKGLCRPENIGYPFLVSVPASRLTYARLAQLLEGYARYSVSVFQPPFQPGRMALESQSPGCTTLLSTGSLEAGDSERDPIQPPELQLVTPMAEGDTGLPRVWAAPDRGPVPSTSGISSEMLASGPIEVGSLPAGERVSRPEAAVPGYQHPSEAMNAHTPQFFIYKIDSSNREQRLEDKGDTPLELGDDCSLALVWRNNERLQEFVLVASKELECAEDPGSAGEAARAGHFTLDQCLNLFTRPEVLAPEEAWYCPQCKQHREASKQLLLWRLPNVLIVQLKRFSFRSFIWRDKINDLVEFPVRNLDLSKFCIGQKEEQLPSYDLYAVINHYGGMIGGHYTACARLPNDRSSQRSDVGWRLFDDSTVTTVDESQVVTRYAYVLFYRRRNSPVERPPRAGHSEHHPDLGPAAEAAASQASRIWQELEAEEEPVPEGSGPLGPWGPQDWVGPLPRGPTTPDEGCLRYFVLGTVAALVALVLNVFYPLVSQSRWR
In short: (§1)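 The table lists average log2 ratios of fragment over vehicle, from an unpaired t-test on global-median-normalised Spectronaut label-free quantities. Proteins with ≥2 unique peptides were used. Samples were HEK293T lysate (495 µg) treated in triplicate with fragment at 200 µM or vehicle for 3 h, then with Biotin-Ahx-Ub-VS (0.5 µM final) for 1 h, with labelled DUBs NeutrAvidin-enriched and run by diaPASEF LC-MS/MS.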

USP22 = target: T2, USP22 (UniProt Q9UPT9)
T2 sequence (whole entry): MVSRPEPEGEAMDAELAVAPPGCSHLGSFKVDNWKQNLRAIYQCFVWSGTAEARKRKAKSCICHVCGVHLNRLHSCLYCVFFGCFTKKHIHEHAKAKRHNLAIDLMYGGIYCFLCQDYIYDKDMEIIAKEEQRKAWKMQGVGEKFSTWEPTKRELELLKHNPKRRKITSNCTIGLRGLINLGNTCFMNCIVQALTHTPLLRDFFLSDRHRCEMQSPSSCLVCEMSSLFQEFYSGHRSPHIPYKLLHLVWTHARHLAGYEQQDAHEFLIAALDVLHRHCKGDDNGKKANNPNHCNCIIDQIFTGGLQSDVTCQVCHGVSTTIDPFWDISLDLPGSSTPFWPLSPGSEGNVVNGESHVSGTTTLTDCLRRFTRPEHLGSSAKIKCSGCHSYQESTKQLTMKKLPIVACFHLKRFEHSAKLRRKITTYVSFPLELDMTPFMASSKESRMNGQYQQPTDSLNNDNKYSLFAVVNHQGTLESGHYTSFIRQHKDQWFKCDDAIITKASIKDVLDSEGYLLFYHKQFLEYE
In short: as §1

USP24 = USP24 (UniProt Q9UPU5)
In short: as §1

USP25 = target: T3, USP25 (UniProt Q9UHP3)
T3 sequence (whole entry): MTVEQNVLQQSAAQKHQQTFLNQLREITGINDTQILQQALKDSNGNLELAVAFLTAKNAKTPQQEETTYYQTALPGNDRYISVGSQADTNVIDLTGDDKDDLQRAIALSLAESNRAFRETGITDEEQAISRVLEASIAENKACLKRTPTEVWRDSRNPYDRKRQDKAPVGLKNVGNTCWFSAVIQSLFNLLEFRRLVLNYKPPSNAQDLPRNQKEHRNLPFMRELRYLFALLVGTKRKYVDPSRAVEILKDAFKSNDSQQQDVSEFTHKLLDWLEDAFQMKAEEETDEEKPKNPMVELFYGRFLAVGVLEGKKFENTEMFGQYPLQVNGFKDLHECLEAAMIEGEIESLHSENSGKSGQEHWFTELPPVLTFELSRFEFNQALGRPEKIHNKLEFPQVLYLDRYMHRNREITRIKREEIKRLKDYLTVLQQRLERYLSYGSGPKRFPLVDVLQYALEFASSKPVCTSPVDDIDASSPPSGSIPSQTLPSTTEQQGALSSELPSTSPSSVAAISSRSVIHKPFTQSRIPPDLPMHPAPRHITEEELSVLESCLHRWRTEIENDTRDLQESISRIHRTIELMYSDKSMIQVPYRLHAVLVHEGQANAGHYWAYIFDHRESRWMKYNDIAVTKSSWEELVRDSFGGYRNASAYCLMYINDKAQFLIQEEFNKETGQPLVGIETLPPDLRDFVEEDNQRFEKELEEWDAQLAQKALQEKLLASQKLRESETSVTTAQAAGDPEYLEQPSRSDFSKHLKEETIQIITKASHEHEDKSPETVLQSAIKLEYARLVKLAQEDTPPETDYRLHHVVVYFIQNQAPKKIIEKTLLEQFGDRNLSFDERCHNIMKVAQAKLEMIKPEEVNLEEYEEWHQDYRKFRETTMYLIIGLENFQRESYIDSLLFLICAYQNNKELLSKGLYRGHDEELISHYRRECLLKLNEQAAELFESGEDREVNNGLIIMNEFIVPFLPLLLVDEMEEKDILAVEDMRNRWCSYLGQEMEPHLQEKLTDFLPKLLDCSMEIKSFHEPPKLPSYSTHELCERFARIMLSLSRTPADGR
In short: as §1

USP28 = target: T4, USP28 (UniProt Q96RU2)
T4 sequence (whole entry): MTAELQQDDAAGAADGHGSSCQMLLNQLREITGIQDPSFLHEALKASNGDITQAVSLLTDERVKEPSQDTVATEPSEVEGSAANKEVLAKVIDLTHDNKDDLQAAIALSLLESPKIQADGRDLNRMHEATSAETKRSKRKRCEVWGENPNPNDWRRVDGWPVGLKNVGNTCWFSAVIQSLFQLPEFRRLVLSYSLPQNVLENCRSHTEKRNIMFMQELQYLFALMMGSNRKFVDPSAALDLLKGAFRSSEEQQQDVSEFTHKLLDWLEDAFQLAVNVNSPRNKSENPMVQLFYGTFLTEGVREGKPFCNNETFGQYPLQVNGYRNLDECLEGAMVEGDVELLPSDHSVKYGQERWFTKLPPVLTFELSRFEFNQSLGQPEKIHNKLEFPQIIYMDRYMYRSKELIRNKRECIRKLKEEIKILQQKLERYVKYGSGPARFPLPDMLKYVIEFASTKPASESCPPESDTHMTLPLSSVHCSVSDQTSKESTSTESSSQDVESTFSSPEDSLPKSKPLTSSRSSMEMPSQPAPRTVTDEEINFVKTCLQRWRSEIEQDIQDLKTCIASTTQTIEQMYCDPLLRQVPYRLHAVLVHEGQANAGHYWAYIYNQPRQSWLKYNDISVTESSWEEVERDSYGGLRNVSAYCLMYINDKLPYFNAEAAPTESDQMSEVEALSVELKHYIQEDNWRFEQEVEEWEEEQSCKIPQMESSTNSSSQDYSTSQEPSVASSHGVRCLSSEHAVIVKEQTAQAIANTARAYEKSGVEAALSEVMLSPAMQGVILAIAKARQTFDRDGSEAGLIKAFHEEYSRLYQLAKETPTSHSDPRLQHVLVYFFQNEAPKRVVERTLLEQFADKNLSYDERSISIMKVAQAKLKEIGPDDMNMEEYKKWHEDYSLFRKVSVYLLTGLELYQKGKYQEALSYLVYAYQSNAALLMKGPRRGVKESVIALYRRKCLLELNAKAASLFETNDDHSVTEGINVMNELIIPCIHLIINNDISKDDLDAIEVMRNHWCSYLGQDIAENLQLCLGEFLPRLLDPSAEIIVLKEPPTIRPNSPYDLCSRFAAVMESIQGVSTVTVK
In short: as §1

Measured: log2 ratio of Biotin-Ahx-Ub-VS probe labelling

USP24, sequence (Q9UPU5 whole entry): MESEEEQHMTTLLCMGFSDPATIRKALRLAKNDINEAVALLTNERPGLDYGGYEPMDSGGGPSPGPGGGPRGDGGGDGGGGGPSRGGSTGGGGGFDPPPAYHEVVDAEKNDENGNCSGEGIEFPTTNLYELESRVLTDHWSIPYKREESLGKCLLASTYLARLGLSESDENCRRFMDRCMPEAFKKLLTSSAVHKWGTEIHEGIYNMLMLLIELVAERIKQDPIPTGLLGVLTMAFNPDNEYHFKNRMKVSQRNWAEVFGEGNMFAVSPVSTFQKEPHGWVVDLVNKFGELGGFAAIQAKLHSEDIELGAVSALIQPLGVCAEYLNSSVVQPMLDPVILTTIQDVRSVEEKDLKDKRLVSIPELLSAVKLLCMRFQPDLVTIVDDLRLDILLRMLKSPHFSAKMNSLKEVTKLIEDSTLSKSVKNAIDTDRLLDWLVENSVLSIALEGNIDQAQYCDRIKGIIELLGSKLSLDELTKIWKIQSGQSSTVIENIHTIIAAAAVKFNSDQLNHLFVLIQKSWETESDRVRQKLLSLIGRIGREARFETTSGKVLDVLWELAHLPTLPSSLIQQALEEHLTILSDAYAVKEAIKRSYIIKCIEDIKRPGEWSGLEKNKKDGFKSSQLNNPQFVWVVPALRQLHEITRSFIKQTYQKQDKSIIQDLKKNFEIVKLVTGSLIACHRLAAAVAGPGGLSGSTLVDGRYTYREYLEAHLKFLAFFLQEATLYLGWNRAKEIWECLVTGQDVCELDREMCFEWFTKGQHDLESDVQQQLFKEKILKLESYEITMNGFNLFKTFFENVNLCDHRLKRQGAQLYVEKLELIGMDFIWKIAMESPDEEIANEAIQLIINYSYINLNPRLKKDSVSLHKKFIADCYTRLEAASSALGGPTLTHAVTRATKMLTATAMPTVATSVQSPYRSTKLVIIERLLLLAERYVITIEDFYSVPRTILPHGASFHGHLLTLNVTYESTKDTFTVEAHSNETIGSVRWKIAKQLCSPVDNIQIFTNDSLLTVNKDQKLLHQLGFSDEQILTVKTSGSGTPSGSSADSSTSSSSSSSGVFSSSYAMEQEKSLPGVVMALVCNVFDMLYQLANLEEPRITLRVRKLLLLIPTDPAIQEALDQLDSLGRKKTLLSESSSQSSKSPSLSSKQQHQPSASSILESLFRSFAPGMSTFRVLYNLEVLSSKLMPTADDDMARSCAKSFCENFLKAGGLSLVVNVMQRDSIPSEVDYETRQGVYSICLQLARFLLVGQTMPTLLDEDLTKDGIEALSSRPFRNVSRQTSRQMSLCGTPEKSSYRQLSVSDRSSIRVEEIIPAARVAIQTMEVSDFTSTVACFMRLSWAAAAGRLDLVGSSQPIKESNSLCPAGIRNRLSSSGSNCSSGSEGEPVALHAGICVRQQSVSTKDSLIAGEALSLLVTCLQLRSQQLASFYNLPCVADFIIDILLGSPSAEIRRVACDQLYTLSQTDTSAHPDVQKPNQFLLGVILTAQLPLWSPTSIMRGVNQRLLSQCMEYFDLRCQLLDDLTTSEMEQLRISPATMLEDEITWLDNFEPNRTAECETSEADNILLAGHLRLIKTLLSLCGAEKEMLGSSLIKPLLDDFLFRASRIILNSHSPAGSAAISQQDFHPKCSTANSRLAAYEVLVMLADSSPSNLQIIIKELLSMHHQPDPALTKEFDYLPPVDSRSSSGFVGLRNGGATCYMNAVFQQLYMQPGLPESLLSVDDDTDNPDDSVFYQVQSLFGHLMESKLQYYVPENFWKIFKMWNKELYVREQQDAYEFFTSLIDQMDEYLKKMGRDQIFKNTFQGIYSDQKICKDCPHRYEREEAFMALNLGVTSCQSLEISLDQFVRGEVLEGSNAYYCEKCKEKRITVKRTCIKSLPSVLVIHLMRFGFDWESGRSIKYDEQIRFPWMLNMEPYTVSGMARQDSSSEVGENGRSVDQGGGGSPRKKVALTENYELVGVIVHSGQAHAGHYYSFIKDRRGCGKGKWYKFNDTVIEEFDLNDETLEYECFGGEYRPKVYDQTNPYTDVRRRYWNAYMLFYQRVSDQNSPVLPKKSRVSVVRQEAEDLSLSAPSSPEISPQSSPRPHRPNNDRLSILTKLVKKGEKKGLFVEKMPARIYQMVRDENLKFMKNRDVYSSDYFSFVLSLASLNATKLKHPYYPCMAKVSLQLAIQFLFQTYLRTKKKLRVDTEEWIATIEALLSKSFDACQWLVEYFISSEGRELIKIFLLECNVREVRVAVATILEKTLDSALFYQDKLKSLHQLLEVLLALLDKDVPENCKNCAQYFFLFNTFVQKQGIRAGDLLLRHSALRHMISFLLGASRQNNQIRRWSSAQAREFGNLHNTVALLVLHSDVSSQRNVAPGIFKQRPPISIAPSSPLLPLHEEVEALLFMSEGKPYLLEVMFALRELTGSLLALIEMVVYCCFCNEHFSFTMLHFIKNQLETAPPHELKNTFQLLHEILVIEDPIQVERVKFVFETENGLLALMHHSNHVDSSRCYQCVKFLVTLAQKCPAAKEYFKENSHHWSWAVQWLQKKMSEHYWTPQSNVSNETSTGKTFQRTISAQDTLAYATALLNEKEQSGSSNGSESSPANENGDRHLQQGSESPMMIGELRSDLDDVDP

Cl.Cn1ncc2c1CC(NC(=O)CCl)CC2 (stereo not given)
inactive: USP19 0.0381 | USP22 0.0984 | USP24 0.0406 | USP25 -0.321 | USP28 -0.758
